According to PubChem BioAssay (NCI):
“And” between values parts separate entries of the source, which are not always exact repeats. Identical values can stand only once. Compounds without any hit were thinned out: in the full panel of roughly 79,000, 15% have a hit. The source made the active and inactive calls. Rule as the data show it: active = growth inhibition above about 70%; inactive = the rest.

How the values were obtained:
[1] = NCI Yeast Anticancer Drug Screen. Data for the rad50 strain (AID 155);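 also: 0% = growth of vehicle-only cultures of the same strain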; settings: S. cerevisiae rad50 strain growth inhibition, hits give high values; at 50.0 µM unless noted
Method in brief: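 Readout: growth inhibition relative to vehicle-treated cultures. Compound exposure was carried out in a genetically defined yeast strain deficient in DNA damage repair.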

[2] = NCI Yeast Anticancer Drug Screen. Data for the mec2-1 strain (AID 157); settings: S. cerevisiae mec2-1 strain, hits give high values; at 50.0 µM unless noted
Method in brief: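 Cells of the genetically defined mec2-1 yeast strain are incubated with test compound. Inhibition of growth is calculated against vehicle-treated controls.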

[3] = NCI Yeast Anticancer Drug Screen. Data for the sgs1 mgt1 strain (AID 161);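 also: 0% = growth of cultures given vehicle only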; settings: S. cerevisiae sgs1 mgt1 strain, hits give high values; at 50.0 µM unless noted
Method in brief: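 Genetically altered yeast, compound exposure, growth inhibition relative to vehicle.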

[4] = NCI Yeast Anticancer Drug Screen. Data for the cln2 rad14 strain (AID 165);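 also: 0% = growth equal to vehicle treated cultures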; settings: S. cerevisiae cln2 rad14 strain, hits give high values; at 50.0 µM unless noted
Method in brief: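 The screen exposed genetically defined yeast (cln2 rad14) to test compounds and scored growth inhibition relative to vehicle-treated controls.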

[5] = NCI Yeast Anticancer Drug Screen. Data for the bub3 strain (AID 167); settings: S. cerevisiae bub3 mutant strain, hits give high values; at 50.0 µM unless noted
Method in brief: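 Readout: yeast growth inhibition, expressed relative to vehicle-only wells. The test organism is a mutant strain from a panel with lesions in DNA repair or checkpoint genes.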

[6] = NCI Yeast Anticancer Drug Screen. Data for the mlh1 rad18 strain (AID 175); settings: S. cerevisiae mlh1 rad18 strain growth inhibition, hits give high values; at 50.0 µM unless noted
Method in brief: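 Compound-treated yeast growth, normalised to vehicle controls. Strain bears defined DNA repair mutations.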

Measured: growth inhibition

CCOC(=O)C/C(=N\NC(=O)c1ccccc1O)C(=O)OCC
inactive: [1] 5.8% | [2] 1.95% | [3] 5.85% | [4] 0.9% | [5] 3.3% | [6] 29.9%

CCOC(=O)/C(C)=C\C=C(\C)CCC=C(C)C
inactive: [1] -8.8% | [2] -19.1% | [3] -2.45% | [4] -28.3% | [5] -15.2% | [6] 15.4%

C#CCOCC(CCl)OC(=O)Nc1ccccc1 (stereo not given)
inactive: [1] 14.7% | [2] 47.1% | [3] 11.6% | [4] 11.8% | [5] 14.7%
active: [6] 84.4%

CCc1cc(C(=O)OC/C(C)=N/O)c2ccccc2n1
inactive: [1] -18.8% | [2] -0.65% | [3] -10.1% | [4] -18.4% | [5] 30.4% | [6] -22.6%

NCCCCCN
inactive: [1] 14.4% | [2] -1.05% | [3] -15.9% | [4] 12.3% | [5] -16.7% | [6] -1.45%

CCCCNC(=S)NNC(=O)c1ccncc1
inactive: [1] -0.35% | [2] 3.65% | [3] -0.55% | [4] 5.5% | [5] 10.7% | [6] 3.45%

COC(=O)[C@]1(C)CCCC2(C)C1CC[C@H]1C=C(C)[C@H]3CCC12C3 (stereo not given in full)
inactive: [1] 14% | [2] 12.2% | [3] -25.1% | [4] 6.7% | [5] -1.25% | [6] 15.7%

CSc1nc(SC)c2ncn(C3CC(Oc4ccc(C)cc4)C(COc4ccc(C)cc4)O3)c2n1 (stereo not given)
inactive: [1] 15.8% | [2] -5.75% | [3] 17.1% | [4] 10.3% | [5] 8.45% | [6] -18.2%

Cc1ccc(S(=O)(=O)Oc2ccc3oc4cccc(NCCN(C)C)c4c(=O)c3c2)cc1
inactive: [1] -3.5% | [2] -13.7% | [3] -21.4% | [4] 5% | [5] -6.4% | [6] 3.1%

O=C(Cn1c(=O)ccn(C2OC(CO)C(O)C2F)c1=O)c1ccc(F)cc1 (stereo not given)
inactive: [1] -2.5% | [2] 0.3% | [3] -30.9% | [4] -48.8% | [5] 0.6% | [6] 3.1%

O=C(Nc1ccc(Cl)c(Cl)c1)Oc1cccc(NC(=S)Nc2ccccc2)c1
active: [2] 90.2% | [3] 93% | [4] 91.5% | [6] 94.7%
inactive: [1] 36.9% | [5] 69.8%

CCNc1ncnc2ncn(C)c12
inactive: [1] 18.9% | [2] -6.9% | [3] 15.1% | [4] 12.6% | [5] 15.1% | [6] -0.5%

CCOC(=O)C1=C(O)C(=O)C=C(O)C1=N
inactive: [1] -12.2% | [2] -2.6% | [3] -11.6% | [4] 4.5% | [5] -18.4% | [6] 9.65%

COc1cc(CNc2nc3ccc(C(F)(F)F)cc3nc2-c2ccccc2)cc(OC)c1OC
inactive: [1] -14.3% | [2] -3.05% | [3] -28.4% | [4] -10.2% | [5] 2.25% | [6] -4.55%

CN(C)C1=CC(=S)NC(c2ccccc2)C1 (stereo not given)
inactive: [1] -2.35% | [2] -16.1% | [3] -3.7% | [4] -11.8% | [5] -15% | [6] -0.55%

COc1cc(O)c2c(=O)cc(-c3ccc(O)cc3O)oc2c1CC=C(C)C
inactive: [1] 43.5% | [2] 0.4% | [3] -0.25% | [4] 17.7% | [5] -2.8% | [6] -20.5%

COc1ccc(NC(C)=O)cc1
inactive: [1] 24.8% | [2] 3.2% | [3] 2.7% | [4] 13.8% | [5] 11.8% | [6] -11.1%

CCCNC(=O)NS(=O)(=O)c1ccc(Cl)cc1
inactive: [1] -4.15% and -5.15% | [2] 0.2% and -0.4% | [3] 4.2% and 1.6% | [4] 15.6% and -26.4% | [5] 11.7% and 23.1% | [6] 38.3% and -7.15%

CCCCN=C(N)C(N)=NCCCC
inactive: [1] -13.8% | [2] -4.65% | [3] -5.7% | [4] -28.3% | [5] 0.5% | [6] -18.7%

C[N+]1(C)N=C([O-])N(c2ccccc2Cl)C1=O
inactive: [1] 21.4% | [2] -27.4% | [3] -6.6% | [4] -37.5% | [5] 1.15% | [6] 18.1%

C[N+]12CCCCC1C(CN1C(=O)c3ccccc3C1=O)CCC2 (stereo not given)
inactive: [1] 0.65% | [2] -6.05% | [3] 35.7% | [4] 10.9% | [5] 28.8% | [6] -40%

O=C(CNC(=O)C(Cc1ccccc1)N1C(=O)c2ccccc2C1=O)Nc1ccccc1 (stereo not given)
inactive: [1] 34.4% | [2] -1.55% | [3] 46.3% | [4] 5% | [5] 17.4% | [6] 6.55%

N#CC(c1ccccc1)c1ccc2ccccc2n1 (stereo not given)
inactive: [1] 23.6% | [2] 7.4% | [3] 10.8% | [4] 2.6% | [5] 33.5% | [6] -0.9%

CCOC(=O)C1=CN=C2C(=O)N(c3ccccc3)N(C)C2(C)C1=N (stereo not given)
inactive: [1] -4.8% | [2] 0.95% | [3] -19.4% | [4] 10.8% | [5] -11.2% | [6] 12.9%

N#CCCC1(CCC#N)CCCC(CCC#N)(CCC#N)C1=O
inactive: [1] 2% | [2] 7.6% | [3] 2.15% | [4] -51.5% | [5] 16.8% | [6] 11.2%

CC(C)NS(=O)(=O)OCC(O)(CC(Cl)(Cl)Cl)c1ccccc1 (stereo not given)
inactive: [1] 23.8% | [2] 4.2% | [3] 16.9% | [4] 21.9% | [5] 11.7% | [6] 38.7%

Cc1ccc(C(N)=O)cc1N=NN(C)C
inactive: [1] -25.8% | [2] -39.4% | [3] -56.9% | [4] 1.55% | [5] -16.6% | [6] -24.4%

C=C1CC(COc2ccc3c(C)c(Cl)c(=O)oc3c2)(c2ccccc2)OC1=O (stereo not given)
inactive: [1] 19% | [2] 20.4% | [3] 40% | [4] 37.5% | [5] 18.8% | [6] 37.6%

Nc1ncnc2c1ncn2C1OC(CSCC(F)(F)F)C(O)C1O (stereo not given)
inactive: [1] -4.05% | [2] -11.8% | [3] -8.65% | [4] 26.6% | [5] -7.8% | [6] -11.4%

OCC(O)C1OC(O)C(O)C(O)C1O (stereo not given)
inactive: [1] 1.45% | [2] -7.75% | [3] -32.2% | [4] -49.4% | [5] -6.75% | [6] 10.4%

COc1ccc2oc3cc(Cl)ccc3c(=O)c2c1
inactive: [1] 4.8% | [2] 0.85% | [3] -8.85% | [4] 4.35% | [5] 30.4% | [6] 14.2%

OCC12c3ccccc3C3c4ccccc4C1C32 (stereo not given)
inactive: [1] 10.2% | [2] -17.4% | [3] -4.05% | [4] -31.1% | [5] -18.9% | [6] 0.95%

CC(C)c1cccc(C(C)C)c1NC(=O)C(=O)Cc1nc2ccc([N+](=O)[O-])cc2[nH]c1=O
inactive: [1] 26.6% | [2] 19.6% | [3] 34.6% | [4] 25.3% | [5] 24.6% | [6] 40.8%

Cc1c(SC(Cl)(Cl)Cl)cc([N+](=O)[O-])c(N(C)C)c1[N+](=O)[O-]
inactive: [1] 13.5% | [2] 24.9% | [3] 34.6% | [4] -43.9% | [5] 6.45% | [6] 10%

O=c1nc2sccn2c2ncccc12
inactive: [1] -18.5% | [2] 5.35% | [3] -11.8% | [4] 46.6% | [5] 10.9% | [6] 16.1%

CC(=O)OCCN(CCOC(C)=O)CCOC(C)=O
inactive: [1] -8.4% | [2] -3.5% | [3] -3.4% | [4] -52.3% | [5] -3.4% | [6] 18.5%

COc1ccc(C2Oc3cc(OC)c(O)cc3[C@@H]2C)cc1 (stereo not given in full)
inactive: [1] -7.35% | [2] 28.6% | [3] 2.55% | [4] 15.6% | [5] 54.8% | [6] 31%

COc1ccc(C2=Nc3ccccc3N=C(SC)C2)cc1
inactive: [1] 42.2% | [2] -5.3% | [3] 51.1% | [4] 6.75% | [5] 53.7% | [6] 32.5%

Cc1nc2cnc(=Nc3ccccc3)nc-2n(-c2ccccc2)c1C
inactive: [1] -1.15% | [2] -1.55% | [3] -0.65% | [4] 56.9% | [5] 5.15% | [6] -7.9%

Cc1cc2ccccc2c[n+]1CC(O)C[n+]1cc2ccccc2cc1C
inactive: [1] -18.9% | [2] -31.1% | [3] -36.4% | [4] -27.7% | [5] -45% | [6] -0.8%
